Hits are enriched below; roughly 1.1% of the tested compounds scored in any of these assays.
LDHA block: blocks human lactate dehydrogenase A | activity change, % (values are at about 110 or 230 µM) | 0.15% of 480,000 active | purified LDHA, NADH/diaphorase-resazurin fluorescence; stronger effect = lower value | P00338 | AID 1347041; in the data active = activity change below about -30%; inconclusive = mostly about -25% to -30%;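 also: plate controls were DMSO wells for no effect and wells without enzyme for full effect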
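Resorufin fluorescence (ex540/em590), read at 0 and 20 min after diaphorase/resazurin addition, reports the NADH left after a 5 min room-temperature reaction of 2 nM human LDH5 with 0.06 mM NADH and 0.2 mM pyruvate.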
TrxR1 substrate: rat thioredoxin reductase 1 substrate activity; O89049; Potency, µM (top dose mostly 114 µM), for the others: at the highest dose activity change, negative = substrate turnover; 0.01% of 390,000 active; AID 588456; purified TrxR1 substrate turnover, NADPH consumption readout; also: potency is read from the fitted curve at half-maximal effect; nearly all actives have a fitted effect of over 50% in size
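Rat TrxR1, dispensed at 90 nM, was prereduced with 400 uM NADPH (final) for 5 min at ~22 deg C, then incubated with compound 15 min before 400 uM selenite. A first-read NADPH fluorescence drop versus no-compound background flagged substrates.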
PI4K2A block: blocks human PI4K2A kinase activity. Q9BTU6. purified PI4K2A, ADP-Glo luminescence, 1 h; stronger effect = lower value. activity change, negative = inhibition, % at 76.9 µM. 0.13% of 420,000 active. AID 1346378; in the data active = activity change below about -50%; inconclusive = mostly about -30% to -49%;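 also: -100% = wells without enzyme as full effect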
Target sequence (Q9BTU6 whole entry, looked up): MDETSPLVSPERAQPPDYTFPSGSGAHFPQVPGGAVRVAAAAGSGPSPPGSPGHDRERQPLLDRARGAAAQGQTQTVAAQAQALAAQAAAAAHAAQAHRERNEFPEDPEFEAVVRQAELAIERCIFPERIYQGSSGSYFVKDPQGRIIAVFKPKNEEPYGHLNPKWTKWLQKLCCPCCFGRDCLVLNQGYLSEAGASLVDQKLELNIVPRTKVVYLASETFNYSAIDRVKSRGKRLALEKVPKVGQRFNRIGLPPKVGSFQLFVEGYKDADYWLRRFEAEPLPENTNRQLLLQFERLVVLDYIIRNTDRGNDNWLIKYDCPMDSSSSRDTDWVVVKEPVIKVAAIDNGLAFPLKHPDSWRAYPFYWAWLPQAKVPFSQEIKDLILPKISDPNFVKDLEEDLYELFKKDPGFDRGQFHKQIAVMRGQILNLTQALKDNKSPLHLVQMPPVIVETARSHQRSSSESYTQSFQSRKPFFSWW
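PI4K2A activity was measured by ADP-Glo luminescence: enzyme (4 ug/mL stock) and phosphatidylinositol (1.2 mM stock) in Tris pH 7.5/MgCl2/EGTA/Triton X-100 buffer were reacted with ATP (300 microM stock) for one hour at ambient temperature.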
GALK inhibitor: galactokinase (human) inhibition; P51570; Purified GALK, Kinase-Glo residual ATP luminescence; Potency, µM (top dose mostly 57.5 µM), without a hit: at the highest dose activity change, negative = inhibition, most hits filed as inhibitors; 0.007% of 270,000 active; AID 1868; also: potency is read from the fitted curve at half-maximal effect
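The enzyme phosphorylates galactose (100 uM) using ATP (35 uM); inhibition is detected as higher residual ATP, quantified by bioluminescence after 1 h reaction at room temperature, pH 8.0.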
rTrxR1 inhibitor: rat TrxR1 inhibition; Potency, µM (series often up to 114 µM), inactives show at the top dose activity change, negative = inhibition, hits mostly inhibitors; recombinant rTrxR1, NADPH fluorescence consumption, selenite substrate; O89049; 1% of 390,000 active; also: potency is read from the fitted curve at half-maximal effect; nearly all actives have a fitted effect of over 65% in size
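Rat TrxR1 (90 nM in the dispensed reagent) was pre-reduced with 400 uM NADPH for 5 min at room temperature, then incubated with compound for 15 min. After 400 uM selenite was added, NADPH fluorescence (Ex 340/Em 450 nm) was followed for 8 min.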
a7 integrin act: activators of alpha7 integrin expression for muscular dystrophy. Potency, µM (highest dose often 38.3 µM), for inactives: at the highest dose activation, most hits filed as activators. AID 624291. 0.064% of 350,000 active. alpha7betagal myoblasts, beta-gal FDG fluorescence, 48 h;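 also: potency is read from the fitted curve at half-maximal effect; 100% = response of the positive control SU9516; nearly all actives have a fitted effect of over 60% in size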
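Alpha7betagal+/- myoblasts (passage 13) were plated 16-24 hr, then exposed to compounds (1:260 dilution of DMSO stock) for 48 hours at 37C. After MPER lysis, β-galactosidase reporter activity was read as FDG fluorescence (ex 480/em 540) after 30 minutes.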
* hit, by the source's call; i = inactive; ? = inconclusive; nt = not tested or not shown; [ ] = another dose, or the depositor's remark. Unless noted, calls follow the shape of the dose curve; as a rule, active = well fitted curve in the direction sought with a large enough effect; inconclusive = small, poorly fitted or top-dose-only effect, or another doubt; inactive = no such curve, though single readings can be large; an effect the other way counts as inactive or inconclusive. Unless noted, % is scaled to controls: 0 for no effect and ±100 for the full control effect.

SMILES | LDHA block | TrxR1 substrate | PI4K2A block | GALK inhibitor | rTrxR1 inhibitor | a7 integrin act
O=C1N/C(=N\S(=O)(=O)c2ccccc2)S/C1=C\c1cc([N+](=O)[O-])ccc1O | -36* | -20% | 1 | -12% | -14% | -21%
CC1(C)Cc2c(cnn2-c2cccc(F)c2)C(NC(=O)CCc2cnccn2)C1 (stereo unspecified) | 1 | 6% | 1 | -1% | 21% | 3.2µM*
COc1ccc(C23CC4CC(CC(C(=O)N(C)Cc5ccc(OC)c(OC)c5)(C4)C2)C3)cc1 | -2 | nt | nt | nt | nt | nt
O=c1cc(CO)oc(C(Nc2ccccn2)c2cccc(F)c2)c1O (stereo unspecified) | 8 | -2% | -5 | -2% | 20µM* | 8%
COc1ccccc1CN1CC(C(=O)NCCc2ccc(C)o2)CCC1=O (stereo unspecified) | 0 | 1% | -7 | -3% | 50µM* | 12%
Cc1cc(C(F)(F)F)nn1CC(=O)Nc1c(F)cc(F)cc1Br | 1 | nt | nt | nt | nt | nt
O=C1Nc2cccnc2N(C(=O)CCl)c2ccccc21 | -9 | -5% | 1 | 2% | 13µM* | -65%
Cc1cc(C)c(C)c(S(=O)(=O)Nc2ccc(N)c([N+](=O)[O-])c2)c1C | 0 | nt | nt | nt | nt | nt
O=C1c2ccccc2-c2onc3ccc(NCc4ccco4)c1c23 | 34 | -8% | -20 | 9% | 25µM* | 0%
Cc1ncc(-c2ccc(S(=O)(=O)Nc3ccc(F)cc3C)cc2)o1 | 8 | nt | nt | nt | nt | nt
CCc1nc(C#N)c(N2CCN(c3cccc(Cl)c3)CC2)o1 | 7 | nt | nt | nt | nt | nt
CC(c1cc(F)ccc1F)N(C)CCS(=O)(=O)CCC(N)=O (stereo unspecified) | -1 | nt | nt | nt | nt | nt
O=C(O)C/C(=C/c1cccs1)c1nc2ccccc2s1 | 10 | nt | nt | nt | nt | nt
O=C(NC(=S)NCCC1=CCCCC1)c1ccc(Br)o1 | -7 | -6% | -4 | 7% | -29% | 7.1µM*
Cc1ccc(CNC(=O)Cn2ccc3ccccc3c2=O)o1 | 3 | 0% | -6 | 1% | 40µM* | -10%
CCOc1ccc(C2c3c(oc4ccccc4c3=O)C(=O)N2CCCN2CCOCC2)cc1 (stereo unspecified) | 2 | -2% | 7 | 0% | ? | 10%
CCc1ccc(-c2nc(C)c(C(=O)Nc3ccc4[nH]c(=O)[nH]c4c3)s2)cc1 | 3 | nt | nt | nt | nt | nt
CN(C)c1ccc(C=Nc2ccc(F)cc2)cc1 | 5 | nt | nt | nt | nt | nt
CCOC(=O)CNC(=O)CN1CCCN(S(=O)(=O)c2ccc(Br)s2)CC1 | 0 | 0% | -12 | -1% | 16µM* | -17%
Cc1ccc(C2C(C#N)=C(N)SC(N)=C2C#N)cc1 | 22 | -6% | -3 | -8% | ? | 22%
O=[N+]([O-])c1cccc(CN2CCCCCC2)c1 | -5 | 1% | 2 | -6% | 19% | 30%
O=C1C(Cl)=C(Nc2ccccc2O)C(=O)N1c1ccccc1 | 23 | -4% | -4 | 1% | 45µM* | -5%
COC(=O)CSC1=NS(=O)(=O)c2ccccc21 | -8 | -2% | -2 | -1% | 2.2µM* | 13%
CC(=O)c1sc2nc(-c3ccco3)ccc2c1N | -2 | -1% | -8 | 5% | 10µM* | -12%
CC(=O)c1ccc(-n2c(CCC(=O)O)ccc2-c2cccs2)cc1 | 2 | 3% | 1 | -1% | 32µM* | -44%
SMILES | LDHA block | TrxR1 substrate | PI4K2A block | GALK inhibitor | rTrxR1 inhibitor | a7 integrin act
O=C(NC(=S)Nc1cccc(NC(=S)NC(=O)c2ccccc2)c1)c1ccccc1 | 5 | -9% | -1 | nt | -13% | -24%
Cc1nc(CCNC(=O)CC2C(=O)NCCN2Cc2ccoc2)nc2c1CCCC2 (stereo unspecified) | -4 | 8% | -9 | 2% | ? | 1%
O=[N+]([O-])c1c(NCCCO)cc(N2CCCCCC2)c2nonc12 | 9 | -15%[57.1 µM] | -1 | -5% | -66% | -23%
CCc1ccc(C(=O)c2cnc3ccc(OC)cc3c2N2CCOCC2)cc1 | 4 | nt | nt | nt | nt | nt
CC1CCC/C(=C\Nc2ccc(O)cc2)C1=O (stereo unspecified) | 22 | -14% | ? | 7% | 20µM* | -38%
C/C=C/COc1nc2c(c(=O)n(C)c(=O)n2C)n1C | -2 | -1% | 3 | 1% | -6% | 0%
O=C(O)c1cccc(N2C(=O)C=CC2=O)c1 | -3 | nt | -11 | nt | nt | 12%
COc1ccc(N2Cc3ccccc3C2=O)cc1 | 2 | -6% | ? | 5% | 4%[57.1 µM] | 23%
CC(=NCc1ccncc1)C1=C(O)c2ccccc2C1=O | nt | nt | nt | -2% | nt | nt
C#CCOCCOCCOCCNc1nc(N2CCN(C(=O)[C@H](CCCCN)n3cc([C@@H](N)CC(C)C)nn3)CC2)nc(N2CCN(C(=O)[C@H](Cc3cc4ccccc4[nH]3)n3cc([C@@H](N)Cc4ccc(O)cc4)nn3)CC2)n1 | -7 | 8% | -5 | 0% | 45µM* | 7%
O=C(COC(=O)c1ccc(S(=O)(=O)NCc2ccco2)cc1)Nc1ccc(Cl)cn1 | -4 | 3%[57.1 µM] | -52* | -3% | 1%[57.1 µM] | 9%
O=C(CC(Nc1ccccc1)C(=O)O)c1ccccc1 (stereo unspecified) | 1 | 2%[11.4 µM] | -4 | 0% | ? | -33%
Cc1cc(C)cc(NC2=C(N)C(=O)c3ccccc3C2=O)c1 | 6 | 1% | -50* | nt | 3% | 25%
O=C(Nc1nc(-c2ccc(-c3ccccc3)cc2)cs1)C1CCN(C(=O)c2ccoc2)CC1 | -5 | nt | nt | nt | nt | nt
NC(=O)C1CCN(C2=C(NS(=O)(=O)c3ccc(Cl)cc3)C(=O)c3ccccc3C2=O)CC1 | 12 | -2% | -6 | 1% | 20µM* | -27%
Oc1ccc(Cl)cc1C1=NNC(c2cccs2)C1 (stereo unspecified) | -2 | 4% | 9 | -2% | ? | 0%
O=C1C(=Cc2ccccc2Cl)CCc2ccccc21 | 4 | nt | -78* | nt | nt | nt
Cc1ccccc1C(=O)c1cccn1CC(=O)NCCCc1ccccc1 | -6 | -3% | 0 | 3% | 17% | 12%
COc1cccc(NC(=O)CSc2nnc(-c3ccco3)c(-c3ccco3)n2)c1 | 22 | -5% | -25 | 0% | 7.1µM* | -5%
CC(C)NC(=O)CN1CCN(C(=O)CCl)CC1 | -5 | 19%[57.1 µM] | -1 | 0% | 33%[57.1 µM] | 7.1µM*
COC(=O)c1ccc(/C=C(\C#N)C(=O)NC(C)c2ccccc2)cc1 (stereo unspecified) | -12 | -17% | 19 | -5% | 22µM* | -34%
O/C(=C\c1nc2ccccc2[nH]1)c1cccs1 | 3 | 4% | 0 | 0% | 45µM* | -18%
O=C(CCS(=O)(=O)c1ccc(Br)cc1)Nc1cc(F)ccc1F | -11 | -1% | 3 | 2% | 35µM* | -27%
COc1ccc(C(C)=O)cc1COC(=O)c1ccc2c(c1)OCCO2 | 0 | -4% | 11 | nt | 56µM* | 6%

Compound activity deposited in PubChem BioAssay by National Center for Advancing Translational Sciences (NCATS).
